aSyn UTR act: Activators via SNCA 5'UTR binding, MLPCN | alpha-synuclein 5'UTR reporter, activators screen | activity score, % (tested at 7.5 µM), hits read low | 7.1% of 300,000 active | AID 1814; in the data active = activity score below about -60%
Starred values were filed as active, the others as inactive. Not all results are given here.

SMILES	aSyn UTR act
Cc1cc(-n2c(C)cc(C(=O)COc3ccccc3[N+](=O)[O-])c2C)no1	-67.5*
Cn1c(N/N=C/c2c[nH]c3ccccc23)nc2ccccc21	-126.4*
CCOC(=O)CNC(=O)CSc1nnc(NC(=O)c2ccc(C)cc2)s1	73.9
Cc1ccc2c(c1)COc1c3ccc(C(=O)NCCO)cc3nn1-2	-157.6*
COc1ccc(OCc2cc(C(=O)NC(C)c3cnn(C)c3)no2)c(Cl)c1 (stereo not drawn)	-105.7*
CCOC(=O)c1c(C)[nH]c(C(=O)COC(=O)C2(C)CC2(Cl)Cl)c1C (stereo not drawn)	-170.9*
O=C(/C=C/c1ccccc1)NC(=S)Nc1ccccc1O	-242.0*
O=C(c1cc(Br)c(Br)s1)N1CCN(c2ccccn2)CC1	-65.5*
CC(C)C(=O)Nc1ccc(NC(=O)c2cccs2)cn1	-131.8*
COc1cccc(-c2noc(-c3ccc(Cl)nc3)n2)c1	-182.1*
N#Cc1ccsc1NC(=O)COc1ccc(-c2nnco2)cc1	-95.8*
Cc1ccc(OCc2cc(C(=O)N3CCN(C)C[C@@H]3c3ccccc3)no2)cc1C	-106.3*
CC(C)C(=O)Nc1ccc(C(=O)Nc2nnc(C(C)C)s2)cc1	-107.4*
COC(=O)CN1C(=O)S/C(=C/c2cc(C)n(C)c2C)C1=O	-167.4*
COc1ccccc1N1C(=O)S/C(=C\c2ccc(C)s2)C1=O	-135.4*
CC(C)CCN1C(=O)c2cccc3c(N)ccc(c23)C1=O	60.9
Oc1ccc(/C=N/N2CCCCC2)c(O)c1	-92.9*
Cc1ccc2[nH]c3ccccc3c(=O)c2c1	-93.0*
Brc1ccc(-c2csc(-c3c[nH]c4ccccc34)n2)cc1	-183.0*
CC(C)c1ccc(NC(=O)COc2ccc(F)cc2C(=O)c2cnn(-c3ccccc3)c2)cc1	-114.7*
CCn1cc(Br)c(-c2nc3ccccc3c(=O)n2N)n1	-99.5*
O=C(Nc1nnc(C2CCCCC2)s1)c1ccc(Br)s1	-219.0*
O=C(O)c1ccc2c3n(nc2c1)-c1ccc(Cl)cc1CO3	-160.7*
CCOC(=O)C1CCN(c2ccc(-c3cccs3)nn2)CC1	-212.5*
CCOc1ccc2nc(-c3cc(NC(C)=O)ccc3O)sc2c1	-161.3*
SMILES	aSyn UTR act
Cc1cc(C)n(-c2ccc(C(=O)NC3=NCCS3)cc2)n1	-110.3*
Cc1ccc(N2CCN(c3ccc(NCc4nc5ccccc5n4C)cc3)CC2)cc1	-89.4*
CCOc1ccccc1NC(=O)n1ncc2c(C)cccc21	-68.5*
Cc1ccc(O)c(NC(=O)CCC2CCCCC2)c1	-152.0*
CC(=O)Nc1c(C(=O)Nc2ccc3c(c2)OCO3)oc2ccccc12	-87.6*
COc1ccc(NC(=O)CSc2ccc(C)cc2)cc1	-148.6*
S=C(Nc1ccc(OCc2ccccc2)cc1)Nc1cccc(Cl)c1Cl	-102.1*
CCOc1ccccc1C(=O)Nc1nnc(C(C)C)s1	-175.7*
COCCN1CCN(C(=O)c2cc(COc3cc(C)ccc3C)on2)CC1	-127.0*
COc1ccc2cc(-c3cc(C(=O)O)c4ccccc4n3)ccc2c1	77.7
COc1ccc(C(=O)C[n+]2ccc3ccccc3c2C)cc1	-143.8*
CC(C)(C)N1C(=O)c2ccc(C(=O)Nc3ccc(O)cc3)cc2C1=O	-87.2*
NC(=S)NC(=O)/C=C/c1ccccc1	-111.0*
N#C/C(=N\Nc1ccccc1F)C(=N)N1CCCCC1	-157.7*
Cc1ccc(NC(=O)C(=O)NC(C)C2COc3ccccc3O2)cc1 (stereo not drawn)	-71.1*
CC(C)c1ccc(C(=O)Nc2ccc(CN3CCOCC3)cc2)cc1	-68.1*
O=C(OCc1nc2ccccc2s1)c1ccco1	-96.6*
S=C(NCc1ccccn1)Nc1ccccc1Cl	-115.3*
COc1cc2c(cc1OC)-c1c(OC)c(OC)cc3ccnc(c13)C2=O	110.2
O=C(Nc1ccc(Cl)cc1)c1ccco1	-130.9*
Clc1ccc(-c2cnc3n2CCC3)cc1	-103.1*
Cc1ccc(NC(=O)Nc2cccc([N+](=O)[O-])c2)cc1F	-87.3*
CCN1/C(=C/c2ccc3cc(C)ccc3[n+]2CC)Sc2ccccc21	99.9
Cc1ccc(CN=c2c([N+](=O)[O-])nn(-c3ccc(Cl)cc3)n2O)cc1	-68.9*
COc1ccc2nc(SCC(=O)Nc3ccc4c(c3)OCCO4)[nH]c2c1	-63.2*
SMILES	aSyn UTR act
O=C(Nc1nccs1)c1csc2c1CCCC2	-128.9*
C=CCn1c(O)c(N=NC(=S)Nc2ccccc2F)c2cc(S(=O)(=O)N3CCOCC3)ccc21	77.9
Cc1ccc(N=Cc2ccc(O)cc2O)cc1F	-83.6*
Cc1cccc(-n2ncc3c(NC4CCCCC4)ncnc32)c1	-90.1*
CCc1c(C)[nH]c(C(=O)OCc2ccccc2)c1C	-74.7*
Cc1nnsc1S(=O)c1ccc(F)cc1 (stereo not drawn)	-68.2*
CC1=CCC(C(=O)O)C(C(=O)Nc2ccc(-c3nc4ccc(C)cc4s3)cc2)C1 (stereo not drawn)	-131.2*
COc1ccc(OCc2cc(C(=O)N3CCCCCC3)no2)c(Cl)c1	-90.1*
CN1Cc2c(N3CCOCC3)nc3sc(C(=O)c4ccc(Br)cc4)c(N)c3c2CC1(C)C	104.7
Cc1ccc(Nc2c([N+](=O)[O-])ccc3c2=NC2(CCCCC2)N=3)cc1	-67.7*
